A selection: hits, their analogues and other compounds. The true share with any hit is near 4.1%.
aSyn UTR inh – 5' untranslated region of α-synuclein, MLPCN primary screen; AID 1813; inhibition, % (tested at 7.5 µM); alpha-synuclein 5'UTR reporter, inhibitor activity; 300,000 tested, 0.82% active; in the data active = inhibition above about 60%;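 note: H4 neuroglioblastoma cells stably carrying SNCA 5'UTR luciferase fusion; 0% = DMSO wells and 100% = positive control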
Bfl-1 A1 inh – inhibitors of the anti-apoptotic protein A1, read as caspase activation; AID 2462; 330,000 tested, 0.066% active; MEF A1-2A-BIM cells, Caspase-Glo 3/7 luminescence, 3 h; percent of clofoctol response, vehicle zero; caspase activation, % (test concentration not listed);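 active = over half of replicate activation scores above 10%, or exactly half above 10 with the replicate mean above 10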
CSC inhib – cancer stem cell inhibition; cancer stem cell-like cells viability, luminescence; inhibition, % at 7.5 µM; 300,000 tested, 1.1% active; AID 2717; in the data active = inhibition above about 75%; tested in HMLE shEcad cells
Beta apoptosis – blocks beta cell apoptosis. protection from apoptosis, % (test concentration not listed). INS-1E cytokine-induced death, ATP luminescence, 48 h; percent of positive-control rescue, neutral wells zero. 300,000 tested, 0.8% active;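 active = Every replicate reaches about 75%, or at least half do and their mean reaches it too, limit read from the data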;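 note: 0% = cytokine-treated negative control wells and 100% = positive control rescue; higher means more ATP so stronger rescue from cytokine killing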
Mdm2 MdmX PPI – inhibitors of human Mdm2/MdmX interaction | 330,000 tested, 3% active | SaOS-2 split-luciferase Mdm2/MdmX complementation, luminescence | O15151+Q00987 | AID 485346 | inhibition, % at 8 µM;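 active = inhibition of at least 50% at 8 µM in the primary screen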
Mdm2 MdmX conf – confirmation of human Mdm2/MdmX interaction inhibitors; shares compounds with Mdm2 MdmX PPI; Mdm2-MdmX binding, luminescent assay; inhibition, % at 8 µM; 10,000 tested, 55% active; AID 489028; in the data active = inhibition above about 40%
FLuc counter – full-length luciferase inhibition in Mdm2/MdmX counter-screen; shares compounds with Mdm2 MdmX PPI; SaOS-2 full-length luciferase counterscreen, luminescence; inhibition, % at 8 µM; 6,200 tested, 77% active;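 active = mean inhibition at 8 µM reaching about 37%, which flags the compound as non-specific, limit read from the data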;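 note: p53-null SaOS-2 cells with luciferase driven by a doxycycline-inducible promoter; compound on cells about two nights before reading with doxycycline added after day one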
Numbers without * were called inactive; ? = inconclusive; . = not tested or not shown; + = active, no number.

SMILES	aSyn UTR inh	Bfl-1 A1 inh	CSC inhib	Beta apoptosis	Mdm2 MdmX PPI	Mdm2 MdmX conf	others
COc1cccc(C(=O)Nc2ccc(NC(=O)C3C4C=CC(C4)C3C(=O)O)cc2)c1 (stereo not given)	-11	-3	7	1	14	.
CCCCCCCCn1ccc(=N)cc1	62*	-1	25	130*	55*	61*	FLuc counter=48*
COc1ccc(S(=O)(=O)N2CCCC2CNC(=O)C(=O)Nc2ccc(C)cc2)cc1 (stereo not given)	14	-1	.	-2	28	.
CC1(NC(=O)Cc2ccc(S(=O)(=O)N3CCOCC3)s2)CCS(=O)(=O)C1 (stereo not given)	-8	0	.	0	15	.
Cc1cc(Br)ccc1NC(=O)CNC(=O)Cn1ncc(Cl)c(Cl)c1=O	63*	0	83*	-59	97*	99*	FLuc counter=48*
Cc1ccc(Cn2c(C(CO)Nc3nc(-c4ccc(F)cc4)cs3)nc3ccccc32)cc1 (stereo not given)	-27	3	54	-4	60*	29
COc1ccc(C(=O)c2c(C(F)(F)F)oc3c2C(=O)c2ccccc2C3=O)cc1	109*	-1	106*	115*	78*	66*	FLuc counter=54*
c1ccn2cc(-c3ccc4c(c3)OCCO4)nc2c1	98*	-7	24	18	50*	28
COc1cccc(C(=O)OCC(=O)NC23CC4CC(CC(C4)C2)C3)c1	.	0	-10	-1	18	.
Cc1c(C(=O)OC2CCCC2)[nH]c2c1C(=O)CC(c1ccco1)C2 (stereo not given)	56	2	64	43	68*	48*	FLuc counter=78*
COc1ccc(C(=O)N2CCN(c3ccccc3)CC2)cc1S(=O)(=O)N1CCCC1	-1	0	-11	1	7	.
O=C(COC(=O)/C=C/c1ccccc1)NC1CCCCC1	.	0	-22	1	-8	.
COc1cc(-c2cc(-c3ccccc3)nc(SCC(=O)Nc3nccs3)c2C#N)cc(OC)c1OC	0	2	-2	13	51*	26
C[C@H](NC(=O)c1ccco1)C(=O)N1CCN(c2ccc(C(F)(F)F)cn2)CC1	.	2	-18	3	7	.
CCN(CC)S(=O)(=O)c1cccc(C(=O)N/N=C/c2cc(OC)c(O)c(OC)c2)c1	14	0	1	1	3	.
COc1cccc(NC(=O)COC(=O)c2cc(=O)c3ccccc3o2)c1	.	0	.	-3	-7	.
COC(=O)COc1cccc2c(=O)n(CC(=O)NCc3ccc(F)cc3)ccc12	-7	1	60	5	11	.
COc1cc(-c2ccc(NC(=O)NC3CC3)c(OC)c2)ccc1NC(=O)NC1CC1	-99	1	15	10	91*	57*	FLuc counter=73*
CCCn1c(NC(=O)CN2C(=O)NC3(CCCCC3)C2=O)nc2ccccc21	2	0	-4	5	2	.
CCCCC1CCC(C(=O)N(CC(C)C)c2c(N)n(CCCC)c(=O)[nH]c2=O)CC1 (stereo not given)	35	1	30	1	46	.
O=S(=O)(Nc1nc2ccccc2nc1Nc1cccc(S(=O)(=O)N2CCCCC2)c1)c1ccccc1	47	-1	124*	57	82*	79*	FLuc counter=43*
Cc1c(CN2CCC(Oc3ccc(C(=O)N4CCCCC4)cc3)CC2)cnn1C	4	0	14	6	3	.
C#CCN1C=C(C(=O)OCC)C(C)NS1(=O)=O (stereo not given)	.	.	.	.	25	.
CCN1CCN(c2cc(-c3ccccc3)nc3cc(-c4cccc(F)c4)nn23)CC1	20	0	?	8	68*	3
C=CC[C@@H](CC(=O)N[C@H](CO)Cc1ccccc1)C(=O)N[C@H](COC(=O)[C@@H](CC=C)Cc1ccc(F)cc1)Cc1ccccc1	.	0	-11	4	-2	.
SMILES	aSyn UTR inh	Bfl-1 A1 inh	CSC inhib	Beta apoptosis	Mdm2 MdmX PPI	Mdm2 MdmX conf	others
Cc1cccc(NC(=O)c2ccc(N3C(=O)C4CCCCC4C3=O)cc2)c1C (stereo not given)	-1	0	.	0	2	.
N/C(Cc1ccc(Cl)cc1)=N\OC(=O)c1cccc2ccccc12	-20	0	5	20	99*	76*	FLuc counter=39*
Cc1cc(/C=C2/C(=O)NN(c3ccccc3)C2=O)c(C)n1-c1cccc(O)c1	-74	-5	21	-5	73*	72*	FLuc counter=122*
Cn1ncc2c(Nc3ccc(Br)cc3)nc(Nc3ccc(Br)cc3)nc21	-6	0	103*	33	60*	26
CC(=O)c1cccc(Nc2nc(-c3cccc([N+](=O)[O-])c3)cs2)c1	-222	1	.	2	-53	.
CC1Sc2ccc(C(=O)OCc3ccccc3Cl)cc2NC1=O (stereo not given)	-147	-1	-12	9	-133	.
CCCn1c(SCC(=O)Nc2nc(-c3ccc(OC)cc3)cs2)nc2c1c(=O)n(C)c(=O)n2C	-7	0	11	-2	68*	13
C=CCn1c(NS(=O)(=O)c2ccccc2)c(S(=O)(=O)c2ccc(C)cc2)c2nc3ccccc3nc21	11	0	9	-1	.	.
CCOC(=O)C1CCN(C(=O)c2c(C)oc3c2C(=O)c2ccccc2C3=O)CC1	72*	0	60	102*	58*	45*	FLuc counter=67*
CCCn1c(N)c(C(=O)CN(C)CC(=O)Nc2ccccc2C(F)(F)F)c(=O)[nH]c1=O	.	.	.	.	24	.
CC1CCN(CCc2nc3cc(NC(=O)COc4ccc(Cl)cc4)ccc3n2C)CC1	29	1	1	.	57*	35
O=C(/C=C/c1ccccc1)NCc1cccnc1	-14	-1	5	-1	8	.
O=C1c2ccccc2C(=O)c2c1cccc2-n1nnc2ccccc21	51	0	-9	-8	14	.
O=C(NCC1CCCO1)c1cccc2ccccc12 (stereo not given)	-1	1	-6	-2	-18	.
CCc1ccc(Nc2n[n+](-c3ccccc3)c(/C=C/c3ccccc3)s2)cc1	-169	?	13	12	52*	-31
CN(C)CCCN(C(=O)c1ccc(C(=O)c2ccccc2)cc1)c1nc2cc3c(cc2s1)OCCO3	-24	-1	-29	0	53*	39	FLuc counter=87*
Cc1cc(N2CCOCC2)nc2ccc(NC(=S)N3CCN(c4ccccc4)CC3)cc12	3	0	44	13	10	.
CN(C)S(=O)(=O)c1ccc(Cl)c(NC(=O)CSc2nc3c(cc2C#N)C(=O)CC(C)(C)C3)c1	6	-1	12	-2	13	.
O=C(Cc1ccccc1)N/N=C/c1cc(Br)cc(Br)c1O	27	1	29	73	59*	73*	FLuc counter=44*
CCOC(=O)/C=c1\s/c(=C\c2ccc(C(F)(F)F)cc2)c(=O)n1CC(=O)NCc1ccco1	-22	0	15	46	76*	31
COCC(=O)Nc1cc(C)cn(Cc2ccccc2Cl)c1=O	-10	0	-13	2	-6	.

High-throughput results from PubChem.
